Compound activity deposited in PubChem BioAssay by several laboratories.
This is a sample that favours compounds with a hit; in the whole collection about 3.6% have one here.
Anthrax LF inh2: Bacillus anthracis LF protease inhibitors, primary screen, biochemical, multiplex microsphere, MLPCN library. actives 0.12% (n = 360,000). AID 588501, 2011. multiplex microsphere protease cleavage assay. inhibition, % at 10 µM. Lethal factor (Bacillus anthracis), P15917; also: plate controls were buffer without enzyme for full effect and enzyme alone for no effect
Target sequence (P15917 whole entry, looked up): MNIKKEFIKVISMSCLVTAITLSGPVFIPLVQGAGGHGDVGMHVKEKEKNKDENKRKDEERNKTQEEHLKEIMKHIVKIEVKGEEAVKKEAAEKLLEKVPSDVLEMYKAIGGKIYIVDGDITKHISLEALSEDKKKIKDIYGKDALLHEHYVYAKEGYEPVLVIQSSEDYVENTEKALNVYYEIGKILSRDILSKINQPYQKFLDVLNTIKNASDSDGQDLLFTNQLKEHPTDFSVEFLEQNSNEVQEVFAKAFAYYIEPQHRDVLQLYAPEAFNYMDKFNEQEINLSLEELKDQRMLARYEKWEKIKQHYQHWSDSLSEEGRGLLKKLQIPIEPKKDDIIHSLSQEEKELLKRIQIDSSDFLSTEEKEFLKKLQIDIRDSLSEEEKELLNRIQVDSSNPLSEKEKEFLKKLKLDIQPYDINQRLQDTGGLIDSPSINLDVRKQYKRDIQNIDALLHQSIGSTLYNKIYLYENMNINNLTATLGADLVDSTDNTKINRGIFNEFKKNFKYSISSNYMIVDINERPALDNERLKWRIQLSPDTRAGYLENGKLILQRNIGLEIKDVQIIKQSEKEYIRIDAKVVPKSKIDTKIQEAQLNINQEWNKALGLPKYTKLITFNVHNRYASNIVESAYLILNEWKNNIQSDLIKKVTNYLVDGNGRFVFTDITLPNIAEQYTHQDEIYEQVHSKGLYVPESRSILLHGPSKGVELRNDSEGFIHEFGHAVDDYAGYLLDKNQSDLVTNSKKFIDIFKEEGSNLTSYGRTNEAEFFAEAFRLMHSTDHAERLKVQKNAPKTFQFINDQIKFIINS
3CLpro inhibitor: SARS-CoV 3CLpro protease inhibitors, primary screen, biochemical, quenched FRET; actives 0.14% (n = 290,000); inhibition, % at 6 µM; Replicase polyprotein 1ab (Severe acute respiratory syndrome coronavirus), P0C6X7; recombinant SARS-CoV 3CLpro, quenched FRET peptide cleavage; in the data active = inhibition above about 12%
BoNT A protease: BoNT/A light chain protease inhibitors, primary screen, biochemical, flow cytometry, MLPCN library | multiplex microsphere protease substrate cleavage | actives 0.17% (n = 360,000) | inhibition, % at 10 µM; also: plate controls were buffer without enzyme for full effect and enzyme alone for no effect
Autofluor counter: flagged as autofluorescent in microsphere protease counterscreen | compound autofluorescence counterscreen, microsphere flow cytometry; hits give high values | actives 3.1% (n = 360,000) | fluorescence intensity (test concentration not listed); in the data active = fluorescence intensity above about 16000; inconclusive = no clear call, values can overlap the other calls
BoNT F protease: BoNT/F light chain protease inhibitors, primary screen, biochemical, flow cytometry, MLPCN library. Botulinum neurotoxin type F light chain protease (Clostridium botulinum). Multiplex microsphere protease cleavage assay. inhibition, % at 10 µM. actives 0.22% (n = 360,000); in the data active = inhibition above about 35%, passing the limit was not always enough; inconclusive = no clear call, values can overlap the other calls; also: plate controls were buffer without enzyme for full effect and enzyme alone for no effect
BJeLR viability: MLPCN primary cell-based screen for lethality selective to Ras in HRASV12 cells; BJeLR (HRASV12) viability, CellTiter-Glo ATP luminescence, 48 h; inhibition, % (no concentration beside the values); actives 0.17% (n = 300,000); in the data active = inhibition above about 50%; inconclusive = no clear call, values can overlap the other calls
Numbers without * were called inactive; ? = inconclusive; · = no result given. Rule as the data show it, unless noted: active = inhibition above about 30%; inconclusive = no clear call, values can overlap the other calls; inactive = below that.

SMILES | Anthrax LF inh2 | 3CLpro inhibitor | BoNT A protease | Autofluor counter | BoNT F protease | BJeLR viability
C=CCC1(CC=C)CCCN1C(=O)c1cc(COc2ccc(C)nc2)on1 | · | -3 | · | · | · | 14
Clc1ccc(OCc2nc(-c3ccccn3)n[nH]2)cc1 | -2 | -7 | 0 | 19968* | -1 | -7
CCC(C)(C)C(=O)Nc1nnc(CCc2ccccc2)s1 | -1 | 3 | -1 | 3221 | 36* | 0
CCOC(=O)c1cccc(NC(=O)CN(c2ccc(OC)cc2)S(=O)(=O)c2c(C)noc2C)c1 | -2 | -2 | 0 | 20239* | -2 | 0
COc1cc2c(cc1NC(=O)c1cc(-c3ccccn3)nc3ccccc13)oc1ccccc12 | -1 | 8 | 1 | 2145 | -1 | -6
Cc1cc2c(c(=O)n1CCc1ccccc1)C(c1ccco1)C(C#N)=C(N)O2 (configuration not stated) | -1 | 0 | -1 | 23680* | -2 | 6
CCOc1ccccc1NC(=O)c1ccccc1N(C)S(C)(=O)=O | 0 | -5 | 0 | 4808 | -5 | -11
Cc1nn(CCOc2ccccc2)c(=O)n1-c1cccc(F)c1 | -21 | 1 | 7 | 16398* | 8 | 4
O=C(CCN1CCOCC1)c1ccccc1 | 0 | 4 | 0 | 6935 | -10 | 7
COc1ccccc1OC(C)c1nnc(SCC(=O)Nc2c(C)n(C)n(-c3ccccc3)c2=O)n1-c1ccccc1 (configuration not stated) | -1 | 1 | 4 | 21279* | 4 | -7
O=C(NC1CCCc2ccccc21)C1CCN(S(=O)(=O)c2ccccc2)CC1 (configuration not stated) | -3 | -6 | 1 | 10345 | 1 | 3
COc1ccc(C(=O)N(CN2CCCC2=O)c2ccccc2OC)cc1OC | 0 | 0 | -2 | 23117* | -2 | -6
Cc1ccc(N2CC(C(=O)Nc3ccc(N(C)C)cc3)CC2=O)cc1C (configuration not stated) | -3 | -6 | 1 | 19991* | -2 | -3
COc1cccc(-c2cc(C(=O)Nc3c(C)nn(Cc4ccccc4)c3C)no2)c1 | -2 | -2 | 1 | 10684 | 10 | ·
CC(C)NC(=O)Cn1cc(C(=O)c2ccccc2)c2ccccc21 | · | 6 | · | · | · | 9
COc1ccc(S(=O)(=O)N2CCN(C(=O)CC(C)C)CC2)cc1 | -4 | 5 | 4 | 2951 | 40* | -13
Nc1c(N(CCCO)C(=O)C2CCCCC2)c(=O)[nH]c(=O)n1Cc1ccccc1 | 2 | · | 1 | 3985 | 1 | ·
Cc1cccc(-c2ccc3[nH]c4c(c3c2)CCN2C[C@@H]([C@H](C)OC(=O)Nc3ccccc3C)[C@@H](N(C)C(=O)Nc3ccccc3C)C[C@@H]42)c1 | 2 | · | 1 | 5614 | -8 | ·
O=C1c2ccccc2C(=O)N1OCc1ccccc1 | -2 | 7 | 0 | 9173 | 1 | 3
O=C(COc1cc(Cl)c(Cl)cc1Cl)N1CCN(c2ccccn2)CC1 | -8 | 3 | -1 | 3916 | 0 | 1
CCOC(=O)CC(=O)c1[nH]c(C)c(C(=O)OCC)c1C | 1 | -1 | -1 | 6174 | -8 | -3
COc1ccc(C2C(C(=O)c3cccs3)=C(O)C(=O)N2c2nncs2)cc1 (configuration not stated) | -10 | -9 | ? | 22479* | 1 | 5
CCOc1ccc(N2C(=O)CC(/C=C3/N(C)c4ccccc4C3(C)C)C2=O)cc1 (configuration not stated) | 1 | 3 | 3 | 2652 | -11 | -6
O=C(CSc1nnc(Cc2cccs2)n1CCc1ccccc1)N1CCCc2ccccc21 | -2 | 0 | 0 | 23460* | 1 | -19
CN(c1ccccc1C(=O)O)S(C)(=O)=O | -3 | 2 | 4 | 18576* | 4 | -6
O=C(Nc1cccc2c1CCCC2)c1cc(C2CCCCN2C(=O)CCCc2ccccc2)on1 (configuration not stated) | -6 | · | 0 | 3126 | 3 | ·
COc1ccc(NC(=O)CSC2CCCCC2)cc1 | 2 | -3 | -3 | 21701* | -3 | 1
